About 83,000 compounds went through this panel and 20% of them were active in at least one assay; those are over-represented in the sample as a whole.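 96-well plates, one dose, 48 hours. Percent growth reported; active if below 10.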 A number with no mark means an inactive call. Activity calls are given as the source filed them.
The molecules below were run on IGROV1 ovarian (assay: NCI-60 one-dose screen, 48 h (100 = growth as untreated, 0 = no growth, -100 = all killed)). Details: 10 µM.

Row | SMILES | growth
1 | CCOc1ccc(Nc2nc3ccccc3nc2Nc2ccc(OCC)cc2)cc1 | 55%
2 | O=c1cc(-c2ccccc2)oc2cc(OCCCCNCc3ccccc3)cc(O)c12 | 63.8%
3 | Cc1ccc(C(C)C)cc1NC(=O)c1ccccc1N(C)C | 88.6%
4 | CCCCSc1nc(Nc2ccc(/C(C)=N/NC(N)=S)cc2)c(C#N)c(-c2ccc(F)cc2)n1 | 49.6%
5 | O=C(c1ccc(Cl)cc1)C1[C@H](c2ccccc2Br)[C@@H](c2ccccc2)NC12C(=O)Nc1ccccc12 (some centres not stated) | 31.3%
6 | CC(=O)c1ccc(NC(=O)NCn2c(=O)[nH]c3ccccc3c2=O)cc1 | 104%
7 | [2H]C([2H])([2H])Oc1ccc2ncc(C#Cc3cncc(C(=O)Nc4ccc(CN5CCN(C)CC5)c(C(F)(F)F)c4)c3)n2n1 | -62.5% (active)
8 | O=C1Nc2cc(Cl)ccc2/C1=C/c1ccc(OCc2ccc(Br)cc2F)cc1 | -41.9% (active)
9 | C[C@H]1[C@H](C)CC[C@]2(COC(=O)CCC(=O)NCC#CCN3CCNCC3)CC[C@]3(C)C(=CC[C@@H]4[C@@]5(C)CCCNC(C)(C)[C@@H]5CC[C@]43C)[C@H]12 | 44.3%
10 | COc1ccc2nc(Cl)c(-c3cc(-c4ccccc4)nc(N)n3)cc2c1 | 52.5%
11 | COc1ccc(CN2[C@H](C(=O)NCCCCCCC(=O)NO)Cc3c([nH]c4ccccc34)[C@H]2C2CC2)cc1 | -42.4% (active)
12 | CN1CCN(c2ccc(Nc3nc(NCCCNC(=O)c4ccccc4)c4sccc4n3)cc2)CC1 | 94.9%

— PubChem BioAssay (NCI)
